Drawing on PubChem BioAssay (NCI), this text covers growth for 17 compounds.

The structures appear in SMILES notation. The panel holds about 83,000 compounds, 20% with a hit somewhere; the sample as a whole holds those more often.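 Method: cells in 96-well plates; compound added at one concentration; 48 h incubation; percent growth measured; values under 10 scored active.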 Values without a mark were called inactive. Calls of active or inactive are those of the source.

What all share (test): NCI-60 one-dose screen, 48 h (100 = growth as untreated, 0 = no growth, -100 = all killed)
Holding throughout (settings): 10 µM unless noted

The test system of experiment [1] is RPMI-8226 leukemia.
The test system of experiment [2] is OVCAR-8 ovarian.
Experiment [3] concerns OVCAR-5 ovarian.
For experiment [4], the system named is OVCAR-4 ovarian.
Experiment [5] relates to SK-OV-3 ovarian.
In experiment [6] the test system is IGROV1 ovarian.
The test system of experiment [7] is NCI/ADR-RES ovarian.
The test system of experiment [8] is OVCAR-3 ovarian.
The test system of experiment [9] is HS 578T breast.

As to `C=C1CCC2C3(C)COC(c4ccccc4)OC3CCC2(C)C1/C=C/C1=CCOC1=O` (centres undefined), the growth in experiment [1] is -36.8% (active); in [2], 32.9%; in experiment [3], 78.7%; in experiment [4], 50%; in [5], 72.4%; in experiment [6] it was 30.6%. The growth in experiment [7] was 26.2%.

Consider `COc1ccc2c(c1)cn1c3ccc(OC)cc3[nH]c(=O)c21`, for which the growth was -37.8% (active) in [1]; -47.4% (active) in experiment [2]; 21.3% in experiment [3]; 40.4% in [4]; 22.5% in experiment [5]; -54% (active) in experiment [6]. Also, the growth in experiment [7] is -2.47% (active).

As to `CN(C[C@H]1Cc2c(cccc2N2CCN(c3ncccn3)CC2)CN1)[C@H]1CCCc2cccnc21`, the growth in experiment [1] is 27.1%; in experiment [3], 52.8%; in experiment [5], 39.5%; in experiment [6], 37.1%; in [8], 34%; in experiment [9], 73.1%. Further, in experiment [7], the growth is 9.46% (active).

Turning to `Cc1c(C(N)=O)sc2c1c(=O)n(Cc1ccccc1)c1nnc(Nc3ccccc3)n21`, the growth in [1] is 148%; in experiment [2], 89.2%; in experiment [3], 104%; in experiment [4], 117%; in [5], 99.1%; in [6], 104%. For the same compound, the growth in experiment [8] was 115%; in [7], 103%.

Consider `COc1ccc(-c2nc3sccn3c2/C=C/C(=O)c2cc(F)cc(F)c2)cc1`, for which the growth was 6.15% (active) in experiment [1]; 80.7% in experiment [2]; 102% in experiment [3]; 66.2% in experiment [4]; 75.3% in experiment [5]; 54.7% in [8]. For the same compound, the values for the growth in [9] and in experiment [7] were 75.1% and 78%, respectively.

As for `COc1ccc(C2C=C(c3ccc(N)cc3)N=C3SC=CN32)cc1OC` (centres undefined), the growth in [1] is 101%; in experiment [2], 98.7%; in experiment [3], 108%; in experiment [5] it was 115%; in [6], 101%; in experiment [8] it was 107%. In addition, the results for the growth in [9] and in experiment [7] were 127% and 106%, respectively.

With `C=C[C@@H]1C[C@H](O)Cc2ccccc2N1`, the growth in [1] was 89.9%; in experiment [3], 106%; in experiment [4], 113%; in [5], 114%; in experiment [6], 124%; in experiment [8], 125%. The values for the growth in [9] and in [7] were 104% and 106%, respectively.

In the case of `NC(N)=Nc1nc2ccccc2o1`, the growth in [1] is 58.2%; in experiment [3], 110%; in experiment [4], 110%; in experiment [5], 107%; in experiment [6], 102%; in experiment [7] it was 95.1%.

Turning to `O=c1c2sc3ncccc3c2nnn1-c1ccccc1`, the growth in experiment [1] is 99%; in experiment [3], 101%; in experiment [4] it was 103%; in experiment [5], 105%; in [6], 106%; in [8], 112%. Also, the values for the growth in [9] and in [7] were 108% and 107%, respectively.

With `COc1cc(-c2nc(-c3nc4ccc(Cl)cc4[nH]3)cc3c2[nH]c2ccccc23)cc(OC)c1OC`, the growth in experiment [2] is 48.4%; in experiment [3], 93.3%; in experiment [4] it was 59.9%; in experiment [5], 103%; in experiment [6] it was 52.6%; in experiment [8] it was 82.8%. Further, the growth in experiment [9] was 77.3%; in [7], 55.6%.

Consider `COc1cc(-c2nn(-c3cccc(NC(=O)c4cccc(C(F)(F)F)c4)c3)cc2-c2ccncc2)ccc1Cl`, for which the growth in experiment [1] was -1.13% (active); in experiment [3] it was 49.3%; in experiment [4], 46.5%; in [5] it was 7.18% (active); in [6] it was 34%; in experiment [8], -25.6% (active). For the same compound, the growth in experiment [9] was -5.69% (active); in [7] it was 2.75% (active).

In the case of `O=C(C1=Cc2cc3ccccc3n2Cc2cnnn21)c1ccccc1`, the growth in experiment [2] is 51.8%; in [3], 89.2%; in [4] it was 82.7%; in experiment [5], 67.8%; in [6] it was 44.6%; in experiment [8], 26.9%. The growth in experiment [9] was 69%; in [7], 27%.

On to `Cc1ccc(S(=O)(=O)c2nc(-c3ccccc3)oc2S(C)(=O)=O)cc1`, for which the growth is 8.94% (active) in experiment [1]; 54.7% in experiment [2]; 66% in experiment [3]; 80.5% in experiment [4]; 76.6% in [5]; 65.6% in experiment [6]. Besides, the growth in experiment [8] was -86.8% (active); in experiment [9], 91.2%; in [7], 85.1%.

On to `Cn1c(=O)c2[nH]c(C3CC=CCC3)nc2n(C)c1=O` (centres undefined), for which the growth was 101% in experiment [1]; 106% in experiment [2]; 94.7% in [3]; 111% in experiment [4]; 99.1% in [5]; 111% in experiment [6]. The growth was 105% in experiment [8], 97.7% in [9] and 112% in experiment [7].

In the case of `COP(=O)(OC)/C(=N\NS(=O)(=O)c1ccc(C)cc1)c1ccccc1`, the growth in [1] is 109%; in experiment [2], 106%; in experiment [3], 91%; in [5] it was 91.7%; in experiment [8], 103%; in experiment [9], 123%. Besides, the growth in experiment [7] is 95.8%.

In the case of `CCN(CC)c1ccc(C(=N)c2ccc(N(CC)CC)cc2)cc1`, the growth was -32.1% (active) in experiment [1]; -8.61% (active) in experiment [2]; -22.1% (active) in experiment [3]; 12.7% in experiment [4]; -36.6% (active) in [5]; -24.8% (active) in experiment [6]. In addition, the growth in experiment [8] is -38.3% (active); in experiment [9], -47.2% (active); in experiment [7], -49.9% (active).

As for `COc1cc(-c2nn(-c3cccc(NC(=O)c4ccc(N5CCOCC5)c(C(F)(F)F)c4)c3)cc2-c2ccncc2)ccc1Cl`, the growth was 8.3% (active) in experiment [1]; 5.23% (active) in [2]; 34.7% in [3]; 52.3% in experiment [4]; 1.88% (active) in experiment [5]; 41.8% in [6]. Also, the growth in [8] was -29.8% (active); in [9] it was -13.6% (active); in [7] it was -7.13% (active).
